Experimental data reported in PMC7862700, “An all-to-all approach to the identification of sequence-specific readers for epigenetic DNA modifications on cytosine”.

What was measured:
Test in all cases: DAPPL (digital affinity profiling via proximity ligation, sequencing); 10 mM Tris-HCl pH 7.5, 50 mM NaCl, 1 mM DTT, 4% glycerol, room temperature, 30 min; GST-TFs on glutathione beads, 16-mer random dsDNA library, 0.1% formaldehyde crosslink after washing; high values mean tight binding
Conditions in all cases: protein: recombinant; tags: N-terminal GST; dsDNA, one strand shown
ERF = target: T1, ERF (Homo sapiens, UniProt P50548 1-548)
T1 sequence: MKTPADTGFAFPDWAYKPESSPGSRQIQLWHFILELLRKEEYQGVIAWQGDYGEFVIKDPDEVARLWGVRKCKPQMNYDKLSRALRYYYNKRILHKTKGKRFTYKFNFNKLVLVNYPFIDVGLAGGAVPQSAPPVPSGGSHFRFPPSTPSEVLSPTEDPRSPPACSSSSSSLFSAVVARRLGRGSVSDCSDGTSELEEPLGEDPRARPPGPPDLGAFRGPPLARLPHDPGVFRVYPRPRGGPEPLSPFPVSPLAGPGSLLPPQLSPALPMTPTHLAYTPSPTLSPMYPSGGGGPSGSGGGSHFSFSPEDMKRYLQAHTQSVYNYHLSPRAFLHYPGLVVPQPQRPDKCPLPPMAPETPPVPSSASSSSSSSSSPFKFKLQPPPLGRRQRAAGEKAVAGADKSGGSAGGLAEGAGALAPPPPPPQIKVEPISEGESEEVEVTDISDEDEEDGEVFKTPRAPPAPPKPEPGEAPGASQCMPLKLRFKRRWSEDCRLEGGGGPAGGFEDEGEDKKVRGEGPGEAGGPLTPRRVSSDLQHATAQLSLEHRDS
Outline: (§1)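 Human transcription factors carrying a GST fusion were produced in yeast, bound to glutathione beads, tagged with DNA barcodes and pooled together with a tag-only sample. Each pool was held with 200 nmole of a random double-stranded 16-mer DNA library in Tris/NaCl/DTT/glycerol buffer for 30 min at room temperature, then washed, crosslinked in 0.1% formaldehyde, proximity-ligated with BsaI/T4 ligase (1 h, 37 °C), PCR-amplified and sequenced on an Illumina NextSeq500. Binding signal is the read frequency of each hexamer for a given factor divided by its frequency in the tag-only sample.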

ETV3L = target: T2, ETV3L (Homo sapiens, UniProt Q6ZN32 1-361)
T2 sequence: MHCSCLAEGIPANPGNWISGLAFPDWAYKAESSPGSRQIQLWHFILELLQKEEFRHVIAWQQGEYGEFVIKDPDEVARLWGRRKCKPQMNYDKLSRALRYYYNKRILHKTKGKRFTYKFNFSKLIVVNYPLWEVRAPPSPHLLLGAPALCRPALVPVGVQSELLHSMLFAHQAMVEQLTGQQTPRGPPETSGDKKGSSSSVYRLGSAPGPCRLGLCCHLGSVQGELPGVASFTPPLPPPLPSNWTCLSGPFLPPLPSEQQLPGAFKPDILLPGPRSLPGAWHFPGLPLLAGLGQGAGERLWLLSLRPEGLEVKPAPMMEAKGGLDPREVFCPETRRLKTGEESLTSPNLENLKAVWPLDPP
Outline: as §1

ETS2 = target: T3, ETS2 (Homo sapiens, UniProt P15036 1-469)
T3 sequence: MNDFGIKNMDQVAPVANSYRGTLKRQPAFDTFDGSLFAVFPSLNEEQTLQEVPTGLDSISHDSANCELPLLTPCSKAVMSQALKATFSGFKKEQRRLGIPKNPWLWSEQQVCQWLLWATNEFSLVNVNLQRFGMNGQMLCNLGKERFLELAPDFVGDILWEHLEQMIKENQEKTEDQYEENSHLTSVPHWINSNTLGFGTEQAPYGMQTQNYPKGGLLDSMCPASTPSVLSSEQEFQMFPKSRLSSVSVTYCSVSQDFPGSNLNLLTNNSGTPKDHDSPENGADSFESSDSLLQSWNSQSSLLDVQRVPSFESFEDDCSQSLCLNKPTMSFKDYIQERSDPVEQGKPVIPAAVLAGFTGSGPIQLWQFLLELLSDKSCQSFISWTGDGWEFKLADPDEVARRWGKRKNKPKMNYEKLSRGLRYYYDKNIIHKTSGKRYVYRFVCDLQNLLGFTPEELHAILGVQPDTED
Outline: as §1

SPDEF = target: T4, SPDEF (Homo sapiens, UniProt O95238 1-335)
T4 sequence: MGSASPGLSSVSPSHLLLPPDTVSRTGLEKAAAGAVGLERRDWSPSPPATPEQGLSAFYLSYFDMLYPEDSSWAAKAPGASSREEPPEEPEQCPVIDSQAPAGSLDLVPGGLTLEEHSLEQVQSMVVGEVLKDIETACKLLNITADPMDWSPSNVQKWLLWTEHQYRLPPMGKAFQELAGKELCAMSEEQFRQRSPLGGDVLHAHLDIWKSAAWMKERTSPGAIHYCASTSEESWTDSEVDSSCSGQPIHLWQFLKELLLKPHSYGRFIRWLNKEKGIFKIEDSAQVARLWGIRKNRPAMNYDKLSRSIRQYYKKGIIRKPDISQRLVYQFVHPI
Outline: as §1

ETV7 = target: T5, ETV7 (Homo sapiens, UniProt Q9Y603 1-341)
T5 sequence: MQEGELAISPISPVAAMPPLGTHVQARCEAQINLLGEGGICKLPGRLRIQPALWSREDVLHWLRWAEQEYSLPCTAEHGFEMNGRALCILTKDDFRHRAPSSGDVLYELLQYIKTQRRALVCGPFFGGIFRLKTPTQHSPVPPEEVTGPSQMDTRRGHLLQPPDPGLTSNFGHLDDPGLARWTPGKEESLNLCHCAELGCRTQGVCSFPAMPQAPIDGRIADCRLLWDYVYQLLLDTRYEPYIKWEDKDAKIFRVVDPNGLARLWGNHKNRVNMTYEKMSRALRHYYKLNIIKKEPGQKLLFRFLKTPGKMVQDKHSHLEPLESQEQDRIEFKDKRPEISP
Outline: as §1

ELF5 = target: T6, ELF5 (Homo sapiens, UniProt Q9UKW6-2 1-255)
T6 sequence: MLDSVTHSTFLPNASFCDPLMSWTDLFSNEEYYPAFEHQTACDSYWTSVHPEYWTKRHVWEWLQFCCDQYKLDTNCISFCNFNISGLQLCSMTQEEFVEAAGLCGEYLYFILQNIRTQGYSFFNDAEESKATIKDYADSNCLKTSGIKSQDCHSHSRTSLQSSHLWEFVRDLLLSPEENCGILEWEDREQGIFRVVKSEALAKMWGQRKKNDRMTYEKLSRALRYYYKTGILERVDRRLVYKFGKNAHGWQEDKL
Outline: as §1

ETV3 = target: T7, ETV3 (Homo sapiens, UniProt P41162-2 1-143)
T7 sequence: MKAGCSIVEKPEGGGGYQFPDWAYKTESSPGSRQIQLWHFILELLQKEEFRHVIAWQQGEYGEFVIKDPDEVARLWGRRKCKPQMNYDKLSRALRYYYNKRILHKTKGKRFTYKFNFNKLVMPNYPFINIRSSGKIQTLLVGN
Outline: as §1

ETV6 = ETV6 (Homo sapiens, UniProt P41212 1-452)
Outline: as §1

ETV6, sequence (P41212 whole entry): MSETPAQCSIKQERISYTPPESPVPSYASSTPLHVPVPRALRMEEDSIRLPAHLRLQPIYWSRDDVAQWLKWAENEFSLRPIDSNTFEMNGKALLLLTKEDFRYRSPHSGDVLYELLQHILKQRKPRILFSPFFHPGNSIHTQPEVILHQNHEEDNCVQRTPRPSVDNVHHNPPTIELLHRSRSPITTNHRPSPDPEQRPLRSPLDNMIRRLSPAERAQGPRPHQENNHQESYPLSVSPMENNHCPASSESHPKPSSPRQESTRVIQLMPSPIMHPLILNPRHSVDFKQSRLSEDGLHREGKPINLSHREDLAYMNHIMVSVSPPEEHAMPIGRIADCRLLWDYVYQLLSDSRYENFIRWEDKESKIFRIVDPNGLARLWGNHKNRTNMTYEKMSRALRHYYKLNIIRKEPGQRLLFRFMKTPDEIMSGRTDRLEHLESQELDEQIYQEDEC

Sequence | binding signal (ERF) | binding signal (ETV3L) | binding signal (ETS2) | binding signal (SPDEF) | binding signal (ETV7) | binding signal (ELF5) | binding signal (ETV3) | binding signal (ETV6)
ATTCTT | 1.3 fold enrichment (6-mer frequency, TF over GST control) | 1.46 fold enrichment (6-mer frequency, TF over GST control) | 1.41 fold enrichment (6-mer frequency, TF over GST control) | 1.34 fold enrichment (6-mer frequency, TF over GST control) | 1.54 fold enrichment (6-mer frequency, TF over GST control) | 1.4 fold enrichment (6-mer frequency, TF over GST control) | 1.48 fold enrichment (6-mer frequency, TF over GST control) | 1.46 fold enrichment (6-mer frequency, TF over GST control)
CCCACG | 1.13 fold enrichment (6-mer frequency, TF over GST control) | 1.05 fold enrichment (6-mer frequency, TF over GST control) | 1.17 fold enrichment (6-mer frequency, TF over GST control) | 1.05 fold enrichment (6-mer frequency, TF over GST control) | 1.18 fold enrichment (6-mer frequency, TF over GST control) | 1.15 fold enrichment (6-mer frequency, TF over GST control) | 1.11 fold enrichment (6-mer frequency, TF over GST control) | 1.09 fold enrichment (6-mer frequency, TF over GST control)
GCGGAA | 1.19 fold enrichment (6-mer frequency, TF over GST control) | 1.29 fold enrichment (6-mer frequency, TF over GST control) | 1.42 fold enrichment (6-mer frequency, TF over GST control) | 1.22 fold enrichment (6-mer frequency, TF over GST control) | 1.26 fold enrichment (6-mer frequency, TF over GST control) | 1.67 fold enrichment (6-mer frequency, TF over GST control) | 1.55 fold enrichment (6-mer frequency, TF over GST control) | 1.58 fold enrichment (6-mer frequency, TF over GST control)
TCTCCG | 1.38 fold enrichment (6-mer frequency, TF over GST control) | 1.43 fold enrichment (6-mer frequency, TF over GST control) | 1.62 fold enrichment (6-mer frequency, TF over GST control) | 1.65 fold enrichment (6-mer frequency, TF over GST control) | 1.31 fold enrichment (6-mer frequency, TF over GST control) | 1.56 fold enrichment (6-mer frequency, TF over GST control) | 1.66 fold enrichment (6-mer frequency, TF over GST control) | 1.48 fold enrichment (6-mer frequency, TF over GST control)
ATCATG | 1.19 fold enrichment (6-mer frequency, TF over GST control) | 1.08 fold enrichment (6-mer frequency, TF over GST control) | 1.14 fold enrichment (6-mer frequency, TF over GST control) | 1.07 fold enrichment (6-mer frequency, TF over GST control) | 1.13 fold enrichment (6-mer frequency, TF over GST control) | 1.11 fold enrichment (6-mer frequency, TF over GST control) | 1.19 fold enrichment (6-mer frequency, TF over GST control) | 1.08 fold enrichment (6-mer frequency, TF over GST control)
CCGGTC | 1.1 fold enrichment (6-mer frequency, TF over GST control) | 1.13 fold enrichment (6-mer frequency, TF over GST control) | 1.2 fold enrichment (6-mer frequency, TF over GST control) | 1.38 fold enrichment (6-mer frequency, TF over GST control) | 1.22 fold enrichment (6-mer frequency, TF over GST control) | 1.13 fold enrichment (6-mer frequency, TF over GST control) | 1.2 fold enrichment (6-mer frequency, TF over GST control) | 1.15 fold enrichment (6-mer frequency, TF over GST control)
CGTATC | 1.15 fold enrichment (6-mer frequency, TF over GST control) | 1.24 fold enrichment (6-mer frequency, TF over GST control) | 1.11 fold enrichment (6-mer frequency, TF over GST control) | 1.57 fold enrichment (6-mer frequency, TF over GST control) | 1.1 fold enrichment (6-mer frequency, TF over GST control) | 1.19 fold enrichment (6-mer frequency, TF over GST control) | 1.28 fold enrichment (6-mer frequency, TF over GST control) | 1.09 fold enrichment (6-mer frequency, TF over GST control)
